# Laboratory results from PubChem BioAssay AID1117361 (Southern Research Institute, 2015).
# Out of some 3,600 compounds screened, about 900 (25%) were called active. Not all results are given here. Potency and affinity values are given separately. Unmarked numbers belong to inactive results. How the calls were made is not given here.
# Target: Protein Tat (Human immunodeficiency virus type 1 group M subtype B (isolate HXB2)) (UniProt P04608)
# Test: inhibitors of Tat binding to TAR RNA, dose response, counter-screen for Vif-APOBEC3G degradation inhibitor project, biochemical, fluorescence polarization, FAM-labeled TAR RNA (AID 1117361)
# Conditions: outcome: dose series up to 100 µM unless noted; series mostly up to 100 µM; inhibition: at the top concentration
SMILES,outcome,inhibition [%]
COc1cc(/C=C2\CC/C(=C\c3cc(OC)c(O)c(OC)c3)C2=O)cc(OC)c1O,inactive,–
COc1cc(C(=O)OCCN2CCCCC2)ccc1O,inactive,–
CC12C(=O)N(c3ccccc3C(=O)O)C(=O)C1C1C=CC2C1 (stereo unspecified),inactive,–
Cc1nc2ccccc2c2oc(C(=O)N3CCN(C(=O)c4ccco4)CC3)cc12,inactive,–
Cc1cc(C(=O)N2CCN(CCc3ccccc3)CC2)no1,inactive,–
CC(=O)c1c(C)[nH]c(C(=O)Nc2ccc(C)c(C)c2)c1C,–,6.14
CN(C)c1ccc(/C=C/C#N)cc1,inactive,–
CCC(C(=O)Nc1cc(C(=O)O)ccc1C)c1ccccc1 (stereo unspecified),inactive,–
Cc1ccc(S(=O)(=O)N2CCCCC2)cc1C(=O)Nc1ccc2cn[nH]c2c1,–,1.35
CCC(C)NC(=O)Cc1cn(C)c2ccccc12 (stereo unspecified),inactive,–
CCc1nnc(NC(=O)CC(CN(C)S(=O)(=O)c2ccccc2)c2ccccc2)s1 (stereo unspecified),–,3.38
C#CCSc1nnc(-c2sc3ccccc3c2Cl)o1,inactive,–
Cc1ccc(NC(=O)CCC(=O)NNC(=O)COc2cccc3ccccc23)c(C)c1,–,6.08
O=C(CCn1c(=S)oc2ccccc21)Nc1ccc2c(c1)OCCO2,inactive,–
O=C(O)CCCN1C(=O)/C(=C\C(Cl)=C\c2ccccc2)SC1=S,inactive,–
O=C(CCCCCN1C(=O)c2ccccc2C1=O)Nc1nccs1,–,1.67
CCCCOC(=O)CCCN1C(=O)/C(=C2\SC(=S)N(CCCC(=O)OCCCC)C2=O)SC1=S,inactive,–
CCc1ccccc1NNC(=O)CCc1ccccc1,inactive,–
CN(CC(=O)Nc1ccccc1Cl)C(=O)Cn1cc(C(F)(F)F)cc(Cl)c1=O,–,0.33
Cc1ccc(C)c(NC(=O)CSc2ncnc3nc[nH]c23)c1,–,4.09
CC(C)(C)c1ccc(-c2nnc(SCCC#N)n2C2CCCC2)cc1,inactive,–
Cc1nc(C)c2c(c1C(F)(F)F)-c1ccccc1C2(F)F,inactive,–
O=c1[nH][nH]c(=O)c2nc(Nc3ccccc3)ncc12,inactive,–

SMILES,outcome,inhibition [%]
CCc1nc(NCC2CCCN2CC)c2nnn(Cc3ccccc3F)c2n1 (stereo unspecified),–,16.2
CCN1CCN(C(=O)C2COc3ccccc3O2)CC1 (stereo unspecified),inactive,–
Cc1ccc(N=Nc2ccc(N)cc2C)c(S(N)(=O)=O)c1,–,24.7
Cc1c(C(=O)O)oc2ccc(S(=O)(=O)N3CCC(C)CC3)cc12,–,2.7
CC(C)c1nc2ccccc2n1CCC(=O)O,–,2.03
CCOC(=O)CNc1nc2ccccc2n2c(C)nnc12,–,5.77
O=C1CN(C(=O)COC(=O)CCSc2ccccc2Cl)c2ccccc2N1,inactive,–
Cc1ccc(-c2nnc(SCC(=O)N3CC(C)CC(C)C3)o2)cc1C (stereo unspecified),–,4.77
Cc1ccc(-n2nnc3c(=O)n(CC(=O)c4ccccc4)cnc32)cc1,–,1.35
Cn1c(=O)c2c(nc(NCCc3ccccc3)n2Cc2ccccc2)n(C)c1=O,–,2.73
CC(=O)c1ccc(N2CCN(C(=O)C3CCC3)CC2)cc1,–,5.41
CC1(C)CC(=O)C2=C(C1)NCN(Cc1ccc3c(c1)OCO3)C2,–,2.73
COC(=O)c1cccc(NC(=O)c2ccc3c(c2)C(=O)N(CC2CCCO2)C3=O)c1 (stereo unspecified),–,4.73
O=c1[nH]c2ccc(NS(=O)(=O)c3ccc(F)c(Cl)c3)cc2[nH]1,inactive,–
O=C(O)c1cccc2c1Oc1ccccc1S2(=O)=O,–,1.67
CCN1CNC(=S)N(CCc2ccccc2)C1,inactive,–
CCOc1ccc2nc(Cl)c(C3CC(c4ccccc4)=NN3C(=O)c3cccs3)cc2c1 (stereo unspecified),inactive,–
O=C(NCCC1CCCCN1S(=O)(=O)c1ccc(F)cc1)C(=O)NCc1ccccn1 (stereo unspecified),–,1
CC(C(=O)N1CCCCC1)n1ncn2cccc2c1=O (stereo unspecified),–,14.3
OCCN1CCN(CC(O)COc2ccc3ccccc3c2)CC1 (stereo unspecified),–,6.76
CCOc1ccc(N(CC(=O)N2CCC(Cc3ccccc3)CC2)S(C)(=O)=O)cc1,inactive,–
C#CC[N+]1(CC#Cc2ccccc2)CCCC1,inactive,–
CC1(C(=O)O)Cc2ccccc2C(=O)O1 (stereo unspecified),–,8.19

SMILES,outcome,inhibition [%]
CC12CCC(C(=O)Nc3cc(F)ccc3F)(CC1=O)C2(C)C (stereo unspecified),inactive,–
CC1(C)CC(=O)C(N=Nc2ccc(Br)cc2)=C(O)C1,–,9.9
O=C(c1ccc(S(=O)(=O)N2CCOCC2)cc1)N1CCN(c2cccc(Cl)c2)CC1,–,2.73
CN(C)CCCN(CCCN(C)C)C(=S)Nc1ccc(S(=O)(=O)N2CCOCC2)cc1,–,1.65
COCc1nnc(NC(=O)c2ccc(S(=O)(=O)N(C)C3CCCCC3)cc2)o1,–,4.09
O=C(c1ccccc1S(=O)(=O)NCc1ccccc1)N1CCCC1,–,3.38
C=CCn1c(Sc2nc(C)cs2)nc2c1c(=O)[nH]c(=O)n2C,–,3.38
O=C(NCc1cccnc1)C1c2ccccc2C(=O)N1C1CCCC1 (stereo unspecified),–,7.43
NNc1ccc([N+](=O)[O-])c2[nH][nH]c(=O)c12,inactive,–
CCCNC(=O)c1ccccc1NC(=O)c1ccc(CSc2ccccc2)cc1,inactive,–
COc1ccc(-c2cc(C)nc(SCC(=O)c3cccc([N+](=O)[O-])c3)n2)cc1,–,5.01
C=C1C(=O)C2=CC1CCC(=O)C1(C)CCC(OC(C)=O)C(C)(C)C1CC2O (stereo unspecified),inactive,–
CCn1c(SCC(=O)n2nc(C)cc2C)nnc1-c1ccc2c(c1)OCO2,–,0.68
O=C(/C=C/c1cccs1)N1CCN(c2ccc(O)cc2)CC1,inactive,–
O=C(Nc1ccc(Br)cn1)C1CCN(S(=O)(=O)c2cccs2)CC1,inactive,–
Cc1ccc(Nc2nc3nonc3nc2N(C)C)cc1,–,4.77
CCc1nc2ccc(Cc3ccc4nc(CC)[nH]c4c3)cc2[nH]1,–,2.34
Cc1ccc(S(=O)(=O)N(CC(=O)N/N=C/c2cccc3c2OCCO3)c2ccccc2F)cc1,inactive,–
Cc1ccc(-n2c(Cc3cccn3C)nnc2SCC(=O)Nc2nnc(C)s2)cc1,–,9.55
COCC(=O)Nc1nnc(COc2ccccc2)s1,–,0.68
Cn1cnnc1SCC(=O)Nc1ccccc1C(=O)NC1CC1,inactive,–
N#Cc1ccccc1NC(=O)COC(=O)c1ccc(S(=O)(=O)N2CCCC2)cc1,–,8.78
O=C(NC(=O)N1CCN(c2ccc([N+](=O)[O-])cn2)CC1)c1c(Cl)cccc1Cl,–,19.8

SMILES,outcome,inhibition [%]
CC1CC(C)CN(S(=O)(=O)c2ccc(NC(=O)c3ccc(=O)[nH]c3)cc2)C1 (stereo unspecified),inactive,–
COc1ccc(-n2ncc3c(NCc4ccccn4)ncnc32)cc1,–,2.03
CC(=O)Nc1ccc(S(=O)(=O)N2CCN(Cc3ccccn3)CC2)cc1,–,7.43
COc1ccc(S(=O)(=O)N(CCc2ccccc2)CC(=O)NC(C)C)cc1,–,10.8
O=C(Cn1c(=O)oc2ccccc21)N1CCN(S(=O)(=O)c2ccccc2)CC1,–,16.5
CC(C)(C)OC(=O)N1CCN(c2ccc([N+](=O)[O-])cc2)CC1,inactive,–
CCOC(=O)N1CCN(c2c(NCc3ccccc3Cl)c(=O)c2=O)CC1,inactive,–
CC(C)(C)C(=O)O/N=C(\N)c1c(Cl)cccc1Cl,inactive,–
C=CCc1ccc(OCCOCCNCCCC)c(OC)c1,–,1
Cn1c(=O)c2c(nc(CN3CCOCC3)n2CCN2CCOCC2)n(C)c1=O,–,6.08
COc1ccc(CCNC(=O)CSc2nc(-c3ccco3)cc(C(F)(F)F)n2)cc1,–,10.2
O=C(CSc1nc(-c2ccccc2)cc(C(F)(F)F)n1)c1cccc([N+](=O)[O-])c1,–,7.5
Cc1c(F)cccc1NC(=O)CCCCCC1NC(=O)NC1C (stereo unspecified),inactive,–
Cc1ccc(S(=O)(=O)C(F)(F)F)cc1NC(=O)c1cccnc1,inactive,–
COc1cc([N+](=O)[O-])ccc1NC(=O)Oc1ccc(NC(C)=O)cc1,inactive,–
O=c1cc(-c2ccc(O)c(O)c2)oc2cc(O)c(C3OC(CO)C(O)C(O)C3O)c(O)c12 (stereo unspecified),–,14
CC1C(=O)N2CCCc3cc(NC(=O)C(=O)NCc4cccnc4)cc1c32 (stereo unspecified),inactive,–
COc1cc(C2Nc3ccccc3C(=O)N2c2ccccc2)ccc1O (stereo unspecified),–,4.77
Clc1ccc(-c2nc3cnccn3c2Nc2ccc3c(c2)OCO3)cc1,inactive,–
COc1cccc(-c2cc(C(=O)Nc3c(C)n(C)n(-c4ccccc4)c3=O)no2)c1,inactive,–
CC[n+]1ccc(C)c2cc(S(=O)C(F)(F)F)ccc21 (stereo unspecified),–,9.46
COc1ccc(CNC(=O)c2ccc(NC(=O)C3CCCO3)cc2)cc1 (stereo unspecified),–,3.38
COc1ccc(C(=O)Nc2nncs2)cc1S(=O)(=O)N1CC(c2ccccc2)CC1=O (stereo unspecified),–,2.03

SMILES,outcome,inhibition [%]
COC(=O)C(C(=O)Nc1ccc(OC)cc1)C1CCCCCC1 (stereo unspecified),–,12.3
COCCn1nnnc1C(c1cccs1)N1CCN(c2cc(C)ccc2C)CC1 (stereo unspecified),–,3.38
Cc1ccc(C(=O)OC2CCS(=O)(=O)c3sccc32)cc1 (stereo unspecified),–,8.87
COC(=O)c1ccc(NC(=O)CN2CCCC2)cc1,–,2.7
COC(=O)Cc1ccc(NC(=S)NNC(=O)C2CC2)cc1,inactive,–
CCc1nnc(NC(=O)CSc2nnc(Cc3ccccc3)o2)s1,–,1.36
COC(=O)c1c(NC(=O)CSc2nnc(CNc3ccc(Cl)cc3)o2)sc(C)c1C,inactive,–
CCOC(=O)C1=C(Cn2cnc3ccccc32)NC(=O)NC1c1ccc(OC)cc1 (stereo unspecified),inactive,–
Cc1ccc(C(=O)Oc2ccc(C(=O)COC(=O)c3cnccn3)cc2)cc1,inactive,–
Cc1ccccc1N1CCN(Cc2c[nH]c3ccccc23)CC1,inactive [at 50 µM],–
CSc1ccc(/C=N/n2c(C3CCCCC3)n[nH]c2=S)cc1,inactive,–
Cc1nc(C)c(C(=O)Nc2nc3c(C)cccc3s2)o1,–,5.01
Clc1ccc(Sc2cc(N3CCOCC3)nc(-c3ccccc3)n2)cc1,–,14.2
O=C(NC1=NCCS1)C1CC2CCC1C2 (stereo unspecified),–,1.36
NC(=O)COC(=O)c1ccc(Oc2ccccc2)cc1,–,0.68
CCOc1ccc2nc(NC(=O)CCn3cccc3)sc2c1,–,4.73
CCOC(=O)N1CCN(C(=O)c2cc3c(s2)-c2ccccc2OC3)CC1,inactive,–
COc1ccc(OC)c(S(=O)(=O)N2CCN(C)CC2)c1,–,6.82
O=C1N(c2ccccc2)C2CS(=O)(=O)CC2N1c1ccc(Cl)c(Cl)c1 (stereo unspecified),inactive,–
